Experimental findings from PubChem BioAssay AID2314 (National Center for Advancing Translational Sciences (NCATS), 2010) are described below.

Hit rate of the full screen: of about 300,000 compounds, about 37,000 (12%) were called active. This is one part of a sample in which actives are shown more often than they occur. A number with no mark means an inactive call. Cut-off read from the data, not from the text of the source: active = max response mostly above about 13% (no sharp cut-off); inactive = mostly below about 14%.

This assay can be described thus: Cycloheximide Counterscreen for Small Molecule Inhibitors of Shiga Toxin. Note: read at 38.3 µM for the half of the compounds with a filed dose; 0% is about no effect. Particulars: cell reporter, cycloheximide protein synthesis inhibition counterscreen; active compounds read high. (In general: The purpose of a counterscreen is to sort out artefacts and off-target activity.)
As to `CCn1c(SCC(=O)Nc2ccc3c(c2)OCCO3)nnc1C(C)C`, the max response is -1.89%.
As for `Cc1cc(-c2ccc(S(=O)(=O)N3CCN(c4cccc(C(F)(F)F)c4)CC3)s2)on1`, the max response is 1.18%.
Under `COc1ccccc1NC(=O)COc1ccc(C(=O)OCC(=O)N(C(C)C)C(C)C)cc1OC` stands -3.62%; under `O=C(COc1ccc2c(C(F)(F)F)cc(=O)oc2c1)Nc1ccc2c(c1)OCCO2`, 5.22%; under `COc1ccc(/C=C/CN2CCCC(C(=O)c3cc(F)ccc3F)C2)cc1` (centres undefined), 4.59%.
Under `COc1ccc(NC(=O)c2ccc(C#CC(C)(C)O)cc2)cc1` stands 29.4% (active); under `COc1ccc(CCNc2ncnc3c2nnn3Cc2ccccc2)cc1`, -1.82%.
To `CC(=O)NCC(=O)N(C)C(C(=O)Nc1ccc2c(c1)OCCO2)c1ccccc1` (centres undefined) belongs -1.79%; to `c1csc(-c2nc(-c3ccncc3)no2)c1`, 29.3% (active); to `CCOc1ccc(/C=C2\SC(=S)N(NC(=O)c3ccncc3)C2=O)cc1OC`, -1.69%.
As for `Clc1ccccc1-c1cc(COc2ccc3ccccc3c2)no1`, the max response is 6.98%.
As to `CCS(=O)(=O)c1ccc(O)c(NC(=O)COc2ccc(Cl)cc2)c1`, the max response is -2.47%.
To `Cc1ccc(CSCCNC(=O)CN(c2ccc(F)cc2)S(C)(=O)=O)cc1` belongs -2.68%.
Regarding `N#Cc1ccc(S(=O)(=O)NCC(=O)OCC(=O)NCCc2ccccc2)cc1`, the max response is 1.22%.
Under `O=C(O)CCn1c(Cc2ccccc2)nc2ccccc21` stands -1.08%.
To `CC(C)CC(=O)Nc1nnc(S(=O)(=O)N(C)c2ccc(Cl)cc2)s1` belongs -2.39%.
Consider `COc1cc(NC(=O)CN2C(=O)NC(C)(c3ccc(OC(F)F)cc3)C2=O)cc(OC)c1OC` (centres undefined), for which the max response is -2.19%.
With `Cc1ccc(O)c(NC(=O)c2cc(-c3ccco3)on2)c1`, the max response was 17.2% (active).
Regarding `CCCCC(c1nnnn1CS(=O)(=O)c1ccc(C)cc1)N1CCC(C(N)=O)CC1` (centres undefined), the max response was -6.32%.
Under `COc1cc(C(=O)N2CCN(C)CC2)cc(OC)c1OC` stands -1.54%; under `CCCCn1c(=O)c(C(C)=O)c(O)c2ccccc21`, 1.86%.
For `COc1ccccc1NC(=O)Nc1nnc(Cc2ccc(F)cc2)s1`, the max response was -1.91%.
To `CCOC(OCC)c1ccc(/C=C\c2nccc(N)n2)cc1` belongs 38.5% (active); to `COC(=O)c1cc2occc2n1Cc1nc(-c2ccccc2C)oc1C`, -1.91%; to `O=C1CCCC(O)=C1N=Nc1ccc(S(=O)(=O)N2CCOCC2)cc1`, 16%.
Take `O=C(Nc1cccc(O)c1)c1ccc(C(=O)c2ccccc2)o1`: the max response was 40.5% (active).
To `O=C(CN1CCOC1=O)N1CCCC(Nc2ccc(F)c(F)c2)C1` (centres undefined) belongs 23.5% (active); to `Cc1ccc(Nc2nc(CSc3nnc(-c4ccncc4)n3-c3ccccc3C)cs2)cc1`, 6.52%.
For the compound `CCc1nnc(NC(=O)CSCc2cc(=O)n3cc(C)sc3n2)s1`, the max response was 1.44%.
To `CCOC(=O)CSc1nnc(NC(=O)C2CC(=O)N(c3ccc(F)cc3)C2)s1` (centres undefined) belongs 4.08%; to `C/C(=N\OCC(=O)Nc1ccc(Br)cc1)c1cccs1`, 7.82%.
To `Nc1nonc1-n1nnc(C(=O)N/N=C/c2c[nH]c3ccccc23)c1-c1ccccc1` belongs 6.03%.
To `Cc1ccc(F)cc1NC(=O)c1ccc2c(c1)OCO2` belongs 25.6% (active); to `O=C(c1cc(-c2ccccc2O)on1)N1CCCC1`, 35% (active).
On to `CCn1cc(C(=O)NCc2ccc(OC)cc2OC)c(=O)c2ccc(C)nc21`, for which the max response is -2.54%.
To `COc1ccc(OCc2cc(C(=O)NCC3(C)COC3)no2)c(Cl)c1` belongs 40.1% (active).
To `Cc1ccccc1CSc1nnc(-c2ccccc2)c(=O)[nH]1` belongs 18.4%.
To `Cc1ccc(NC(=O)C2CCCN2S(=O)(=O)c2cccc3cccnc23)c(C)c1` (centres undefined) belongs -1.86%.
As for `COCCN1C(=O)N(c2ccc(Cl)cc2)C(=O)C1CC(=O)Nc1cc(OC)cc(OC)c1` (centres undefined), the max response was -0.589%.
As to `CC(=O)NC1=NN(C(C)=O)C(C)(c2ccc(C)cc2)S1` (centres undefined), the max response was -3.23%.
As for `CCOC(=O)C1CCN(c2ccc(C(=O)O)cc2[N+](=O)[O-])CC1`, the max response was -2.89%.
Consider `CCN1CCN(C(=O)C2CCN(S(=O)(=O)c3cc(Cl)ccc3Cl)CC2)CC1`, for which the max response was -1.01%.
On to `S=C(NCc1cccs1)Nc1ccc(Cl)cc1`, for which the max response is 13.8%.
With `Cc1cc(N2CCOCC2)nc2ccc(NC(=S)N3CCN(Cc4ccccc4)CC3)cc12`, the max response was 3.98%.
Regarding `COc1ccc(CNc2nnnn2C)cc1`, the max response is -1.69%.
With `COc1ccc(CCNC(=O)c2ccco2)cc1`, the max response was 33% (active).
On to `CNc1ccc(NC(C)=O)cc1[N+](=O)[O-]`, for which the max response was -1.59%.
Consider `COc1cc(Nc2nc3ccc(Cl)cc3n3cnnc23)cc(OC)c1OC`, for which the max response was -8.65%.
Under `Cc1ccc2[nH]c(=O)c(CN3CCCCC3)c(-c3ccccc3)c2c1` stands -4.55%; under `O=C(O)c1cccc(N=NN2CCCCCC2)c1`, 69.7% (active); under `O=C(NCCN1CCOCC1)c1ccc(/C=C2\Sc3ccccc3N(Cc3ccc(F)cc3)C2=O)cc1`, 11.1%.
In the case of `Cc1cc(NC(=O)COC(=O)c2ccc(F)c(S(=O)(=O)N3CCOCC3)c2)no1`, the max response was -2.52%.
With `C[C@H](NC(=O)C1CCN(S(=O)(=O)c2ccccc2)CC1)C(=O)NCc1ccccc1`, the max response is -2.6%.
Under `O=C1/C(=C\c2ccccc2Cl)SC(=S)N1CCC(=O)N1CCCc2ccccc21` stands -2.48%; under `O=C(NCCc1ccc2c(c1)OCCO2)c1cc2ccccc2o1`, 8.84%.
For `COc1ccc(CCNC2=C(Cl)C(=O)N(Cc3ccccc3)C2=O)cc1OC`, the max response is 5.5%.
To `CCCCOc1ccc(-c2ncc(C(=O)OCC)c(N)n2)cc1` belongs 42.2% (active).
Turning to `CCCOc1ccc(Cc2c(O)nc(N)[nH]c2=O)cc1C`, the max response is -2.37%.
In the case of `COCCNC(=O)C(c1ccc(C)cc1)N(C(=O)CCC(=O)Nc1ccccn1)c1cccc(C)c1` (centres undefined), the max response was -1.18%.
Under `CNC(=O)c1cc2c(ccc3ccccc32)oc1=N` stands 18.4%; under `COc1c(Cl)cc(C(=O)Nc2ccc(Cl)cn2)cc1Cl`, 11.7%; under `N/C(=N\S(=O)(=O)c1cc(C(F)(F)F)cc(C(F)(F)F)c1)c1cccs1`, 0.609%.
To `COc1cccc(-c2nc3ccc(N4CCN(C)CC4)cc3[nH]2)c1` belongs -9.87%; to `O=C(CN1CCN(c2cccc(Cl)c2)CC1)Nc1ccc(S(=O)(=O)N2CCOCC2)cc1`, -3.83%.
Consider `CCOc1ccc(/C(O)=C2\C(=O)C(=O)N(c3ccc(OC)cc3)C2c2ccccc2[N+](=O)[O-])cc1` (centres undefined), for which the max response is 45.2% (active).
Under `Cc1nc(-c2ccc(F)cc2)c(CC(=O)N2CCN(S(=O)(=O)c3ccc(F)cc3)CC2)s1` stands -1.12%; under `O=C(NC1CCC(O)CC1)c1ccccc1OCc1ccc(F)cc1` (centres undefined), -3.74%.
Under `Cc1cc(=O)[nH]c(N/N=C/c2c(C)nn(-c3ccccc3Cl)c2Cl)n1` stands 10.2% (active); under `Cc1ccc(S(=O)(=O)NCC2CCC(C(=O)N3CCOCC3)CC2)cc1` (centres undefined), 3.28%; under `Cc1ccc(NC(=O)CC(=O)Nc2ccc(C)cc2)cc1`, -2.02%.
As to `O=C(CC1CCCCC1)NCc1ccccc1`, the max response is 17.3% (active).
Take `Cc1cccc(COc2ccccc2/C=N/Nc2ccc([N+](=O)[O-])cc2)c1`: the max response is -0.989%.
For the compound `NS(=O)(=O)c1cc(C(=O)NCCOc2ccccc2)c(Cl)cc1Cl`, the max response was -1.96%.
Under `COc1ccccc1-c1nnc(NC(=O)c2cccc(N3C(=O)CCC3=O)c2)o1` stands -0.976%.
In the case of `COc1ccc(N2CCN(CCNC(=O)Nc3cc(Cl)ccc3Cl)CC2)cc1`, the max response was -4.73%.
To `CC[C@H](C)[C@H](NC(=O)[C@@H](N)CCC(=O)O)C(=O)N[C@@H](CC(C)C)C(=O)N[C@@H](CC(=O)O)C(=O)N[C@H](C(=O)N1CCC[C@H]1C(=O)N[C@@H](CO)C(=O)N[C@H](C(=O)O)[C@@H](C)O)C(C)C` belongs 0.56%.
As for `COc1ccccc1NC(=O)CCC(=O)N1CC(C)Oc2ccc(C)cc21` (centres undefined), the max response is -2.59%.
In the case of `CC(C)(C)NC(=O)NC(=O)COC(=O)C1c2ccccc2Oc2ccccc21`, the max response is 0.419%.
Regarding `COc1ccc(OC)c(NC(=O)CSc2nc(-c3ccccc3)cc(=O)[nH]2)c1`, the max response is -6.47%.
To `CN(CCNC(=O)c1cc2c(-c3ccccc3F)nn(C)c2s1)C1CCCCC1` belongs -2.34%.
Under `Cc1ccc(CC2CC(=O)N(c3cc(C)ccc3C)C2=O)cc1` (centres undefined) stands -1.67%; under `COc1cccc(CNC(=O)C2CCCN(c3ncnc4c3nc3n4CCCCC3)C2)c1` (centres undefined), -1.2%; under `CCOc1ccc(N(C)S(=O)(=O)c2cnc[nH]2)cc1`, -3.61%.
In the case of `O=C(COC(=O)CCc1nc2ccccc2c(=O)[nH]1)Nc1ccc(N2CCOCC2)cc1`, the max response is 2.13%.
To `Cc1nc(N2CCOCC2)sc1C(=O)NN` belongs -3.93%; to `O=C(CN1CCN(S(=O)(=O)c2ccc(F)cc2)CC1)NC1CC1`, 1.9%.
With `COc1ccccc1/C=C1\SC(=O)N(CCC(=O)N(C)C2CCS(=O)(=O)C2)C1=O` (centres undefined), the max response was 7.79%.
Under `Cc1cc(C(=O)NCCc2ccc(Cl)cc2)c(C)o1` stands 49.4% (active).
Under `COc1cc(NC(=O)CSc2ccc(-c3cccnc3)nn2)cc(OC)c1` stands -2.34%.
